The nature of test [1]: CCTE_Harrill_HTTr_Viability_MCF7: CCTE's 6-hour Cell Viability Assessment for the High-Throughput Transcriptomics (HTTr) Platform, in MCF-7 cells cultured in DMEM + 10% fetal bovine serum, Harrill Lab (AID 2284010). Summed up: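 Eight-point concentration series, six-hour exposure. Propidium iodide exclusion imaged to assess membrane integrity as a cytotoxicity readout; bidirectional fitting was done with DMSO as negative control and activity baseline.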

Test [2] is described as follows: CCTE_Harrill_HTTr_Apoptosis_MCF7: CCTE's 6-hour Apoptosis Assessment for the High-Throughput Transcriptomics (HTTr) Platform, in MCF-7 cells cultured in DMEM + 10% fetal bovine serum, Harrill Lab (AID 2284011). Summed up:
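MCF-7 cells in DMEM + 10% fetal bovine serum were exposed to chemicals for 6 hours over an eight-point dilution series. Caspase-3/7 activation was imaged by high content imaging with CellEvent Caspase 3/7 Green; bidirectional fitting used DMSO as baseline.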

Test [3] can be described thus: CCTE_Harrill_HTTr_CellCount_MCF7: CCTE's Cell Proliferation Assessment for the High-Throughput Transcriptomics (HTTr) Platform, Harrill Lab (AID 2284012; active = hit-call score of the fitted dose curve at least 0.9, where 1 is the maximum;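 note: intended direction is loss of nuclei count meaning fewer cells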). The essentials: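 For this full-screen endpoint, MCF-7 cultures received eight compound dilutions for six hours. Well nuclei counts from Hoechst imaging were analyzed relative to DMSO.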

Inconclusive results are not listed. Active and inactive are the calls of the source. Rule for the calls, unless noted: active = hit-call score of the fitted dose curve at least 0.9, where 1 is the maximum; inactive = score below 0.9.

Consider `ClC1=C(Cl)[C@]2(Cl)[C@H]3[C@H]([C@H]4C=C[C@H]3C4)[C@@]1(Cl)C2(Cl)Cl`, for which the outcome in test [1], in test [2] and in test [3] was inactive.
In the case of `Oc1ccc(-c2ccccc2)cc1`, the outcome in test [1], in test [2] and in test [3] was inactive.
For the compound `CC1(C)Cc2cccc(O)c2O1`, the result in test [1] and in test [3] was inactive.
`C[C@@H](Oc1ccc(Cl)cc1Cl)C(=O)O`: the outcome in test [1] and in test [3] was inactive.
In the case of `CC(Br)C(=O)O` (stereo not drawn), the outcome in test [1], in test [2] and in test [3] was inactive.
`COc1cc2c(cc1OC)[C@@]13CCN4CC5=CCO[C@H]6CC(=O)N2[C@H]1[C@H]6[C@H]5C[C@H]43`: the outcome in test [1] and in test [3] was inactive.
Take `CCC[CH2][Sn]([CH2]CCC)([CH2]CCC)[O]C(=O)c1ccccc1`: the concentration at half-maximal activity (AC50) in test [1] is 15.6 µM (active); in test [2] it was 11.5 µM (active); in test [3] it was 17.9 µM (active).
As to `COc1ccc(C=O)cc1OC`, the result in test [1], in test [2] and in test [3] was inactive.
For the compound `N#CCCO`, the result in test [1], in test [2] and in test [3] was inactive.
With `P.[In]`, the result in test [1] and in test [3] was inactive.
Regarding `NC(=O)CF`, the outcome in test [1], in test [2] and in test [3] was inactive.
Regarding `CC(C)OC(=O)Nc1ccccc1`, the result in test [1] and in test [3] was inactive.
Turning to `Nc1cccc2ccccc12`, the half-maximal activity concentration (AC50) in test [1] was 37.4 µM (active). Further, in test [3], the outcome was inactive.
For the compound `CCOC(=O)Nc1cccc(OC(=O)Nc2ccccc2)c1`, the result in test [1], in test [2] and in test [3] was inactive.
For `C[C@]12CC[C@H](O)CC1=CC[C@@H]1[C@@H]2CC[C@]2(C)C(=O)CC[C@@H]12`, the result in test [1], in test [2] and in test [3] was inactive.
On to `ClC(Cl)=C(Cl)C(Cl)=C(Cl)Cl`, for which the outcome in test [1], in test [2] and in test [3] was inactive.
For the compound `CC1(C)CCC(Cc2ccc(Cl)cc2)C1(O)Cn1cncn1` (stereo not drawn), the outcome in test [1] and in test [3] was inactive.
With `O=C(Cc1ccccc1)c1ccccc1`, the result in test [1], in test [2] and in test [3] was inactive.
On to `Oc1cccc2cccnc12`, for which the result in test [1], in test [2] and in test [3] was inactive.
For `C=CC#N`, the outcome in test [1], in test [2] and in test [3] was inactive.
`Oc1c(I)cc(I)cc1I`: the result in test [1] and in test [3] was inactive.
`CCCCCCCCCl`: the outcome in test [1] and in test [3] was inactive.
Consider `CCc1ccccc1C`, for which the outcome in test [1] and in test [3] was inactive.
As to `O=S(=O)(c1ccc(Cl)cc1)c1ccc(Cl)cc1`, the outcome in test [1] and in test [3] was inactive.
In the case of `COc1ccc(C(O)(c2cncnc2)C2CC2)cc1` (stereo not drawn), the result in test [1], in test [2] and in test [3] was inactive.
As for `Clc1ccc(C2(Cn3cncn3)CC(Br)CO2)c(Cl)c1` (stereo not drawn), the outcome in test [1], in test [2] and in test [3] was inactive.
As to `O=CC=O`, the result in test [1] and in test [3] was inactive.
In the case of `[O-][Cl+2]([O-])O`, the result in test [1] and in test [3] was inactive.
Regarding `CCCCOCCOC(C)=O`, the outcome in test [1] and in test [3] was inactive.
As for `O=C(O)C(F)(F)C(F)(F)C(F)(F)C(F)(F)C(F)(F)C(F)(F)F`, the result in test [1], in test [2] and in test [3] was inactive.
Turning to `Nc1ccc(N=Nc2ccc(-c3ccc(N=Nc4c(S(=O)(=O)O)cc5cc(S(=O)(=O)O)c(N=Nc6ccccc6)c(O)c5c4N)cc3)cc2)c(N)c1`, the result in test [1] and in test [3] was inactive.
With `COc1ccc(C=O)cc1`, the outcome in test [1], in test [2] and in test [3] was inactive.
Turning to `CC(C)C1CCC(Cc2ccc(Cl)cc2)C1(O)Cn1cncn1` (stereo not drawn), the outcome in test [1] and in test [3] was inactive.
On to `CC1CCCCC1NC(=O)Nc1ccccc1` (stereo not drawn), for which the result in test [1], in test [2] and in test [3] was inactive.
In the case of `CCOP(=S)(OCC)Oc1ccc(S(C)=O)cc1` (stereo not drawn), the outcome in test [1], in test [2] and in test [3] was inactive.
For the compound `CN(C)N=O`, the result in test [1] and in test [3] was inactive.
Turning to `Cc1ccc(N)cc1Cl`, the outcome in test [1] and in test [3] was inactive.

These data come from PubChem BioAssay (EPA / NIEHS).
